The list is not random: actives were taken first. Their share in the collection is about 19%.
DT40 TDP1 CPT – qHTS for Inhibitors of human tyrosyl-DNA phosphodiesterase 1 (TDP1): qHTS in cells in presence of CPT. AID 686979, 2013. Potency, µM (doses to about 46.2 µM), inactives show top-dose activity change, negative = growth inhibition, actives largely listed as inhibitors. 420,000 compounds, 12% hits. chicken DT40 Tdp1-/-;hTDP1 cells + 20 nM CPT, ATP luminescence, 48 h; also: nearly all actives have a fitted effect of over 55% in size
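Chicken DT40 Tdp1-/- cells complemented with human TDP1, 400 cells/well, exposed to compounds plus 20 nM camptothecin for at least 48 h at 37 C; viability read as ATP content by CellTiter-Glo luminescence.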
DT40 TDP1 no CPT – qHTS for Inhibitors of human tyrosyl-DNA phosphodiesterase 1 (TDP1): qHTS in cells in absence of CPT. DT40 Tdp1-/- hTDP1 cells, no CPT, ATP luminescence, 48 h. Potency, µM (top dose mostly 46.2 µM), without a hit: at the top dose activity change, negative = growth inhibition, hits mostly inhibitors. 420,000 compounds, 15% hits. AID 686978, 2013; also: nearly all actives have a fitted effect of over 55% in size
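Growth kinetics read by CellTiter-Glo luminescence after ≥48 hr at 37 °C. Cells: DT40 Tdp1-/- stably carrying human TDP1, 400 per well, compound exposure in the absence of CPT (DMSO vehicle).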
KB-V1 cytotox – qHTS assay for MDR1-selective chemotherapeutics: Primary screen using the drug-selected MDR subline cells KB-V1; KB-V1 MDR cells viability, CellTiter-Glo, 72 h; Potency, µM (doses to about 46.1 µM), hits mostly cytotoxic; 400,000 compounds, 3.4% hits; also: nearly all actives have a fitted effect of over 60% in size
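Potencies derive from concentration-effect curves fitted to normalized luminescence (CellTiter-Glo) of KB-V1 cells treated for 72 h at 37 degrees C in phenol-red-free DMEM containing 10% FBS.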
HT1080 IDH1KD tx – qHTS for induction of synthetic lethality in tumor cells producing 2HG: qHTS for the HT-1080-IDH1KD cell line; HT-1080 IDH1 knockdown viability, ATP luminescence, 48 h; Potency, µM (top dose mostly 46.1 µM), without a hit: at the top dose activity, negative = toxicity, most hits filed as cytotoxic; 360,000 compounds, 2% hits;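 also: 0% = DMSO wells and -100% = cell-free medium wells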
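Using the IDH1-knockdown HT-1080 line run in the same batch and compound series as the NT line, viability after 48 h at 37 °C was determined by CellTiter-Glo luminescence and expressed as % activity.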
KB-3-1 tox – qHTS assay for MDR1-selective chemotherapeutics: Primary screen using the parental adenocarcinoma cell KB-3-1. KB-3-1 viability, CellTiter-Glo ATP luminescence, 72 h. Potency, µM (series often up to 46.1 µM), actives largely listed as cytotoxic. 400,000 compounds, 1.4% hits. AID 1347075, 2019; also: nearly all actives have a fitted effect of over 60% in size
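Cytotoxicity in the drug-sensitive parental line KB-3-1 was scored as loss of CellTiter-Glo luminescence following 72 h incubation with compound. Values come from curve fitting of normalized concentration-response data.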
HT1080-NT tox – qHTS for induction of synthetic lethality in tumor cells producing 2HG: qHTS for the HT-1080-NT fibrosarcoma cell line | HT-1080-NT fibrosarcoma viability, CellTiter-Glo ATP luminescence, 48 h | Potency, µM (highest dose often 46.1 µM), inactives show at the highest dose activity, negative = less viability, hits mostly cytotoxic | 360,000 compounds, 1.6% hits;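 also: NT is the 2HG producing partner of a matched IDH1 knockdown line; 0% = DMSO-treated cells and -100% = media-only wells without cells; nearly all actives have a fitted effect of over 55% in size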
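Fibrosarcoma NT cells, 750 per well in 5% FBS RPMI, were exposed to compound for 48 hours. Viability: CellTiter-Glo luminescence.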
Numbers without * were called inactive; i = inactive; ? = inconclusive; . = no result shown; [ ] = dose if it differs, or a comment. Calls follow the shape of the dose curve; as a rule, active = well fitted curve in the direction sought with a large enough effect; inconclusive = small, poorly fitted or top-dose-only effect, or another doubt; inactive = no such curve, though single readings can be large; an effect the other way counts as inactive or inconclusive. Unless noted, % is scaled to controls: 0 for no effect and ±100 for the full control effect; potency is read from the fitted curve at half-maximal effect.

SMILES | DT40 TDP1 CPT | DT40 TDP1 no CPT | KB-V1 cytotox | HT1080 IDH1KD tx | KB-3-1 tox | HT1080-NT tox
NC(=O)NCCCC(=O)NCC(c1ccccc1Cl)c1c[nH]c2ccccc12 (centres undefined) | ? | ? | i | 0.5% | i | -3.3%
COc1cccc(OCCNCc2ccccc2)c1 | ? | 18.4µM* | i | 8.4% | i | -1.6%
COc1ccc(/C(C)=N/NC(=O)c2ccccc2N)cc1 | 28.6% | -0.4% | ? | -1.9% | i | 6.4%
COc1ccc(C(=O)Nc2nc3ccccc3[nH]2)cc1 | 16.4µM* | 23.1µM* | ? | ? | ? | ?
CCCCCC(O)/C=C/C=O (centres undefined) | 4.2% | -21.6% | . | . | . | .
O[C@@H]1CN(CC2CCCCC2)[C@@H](c2ccc(Cl)cc2)C[C@H]1n1cc(C2CC2)nn1 | ? | 23.1µM* | ? | -0.5% | ? | 0.3%
Cc1ccc(Cn2ccc(NC(=O)c3cc(CC(C)C)on3)n2)cc1 | ? | 20.6µM* | i | 0.0% | i | -15.9%
Cc1ccc(NC(=O)Cc2c(O)c3ccccc3[nH]c2=O)c(C)c1 | -3.1% | -4.3% | i | -1.1% | i | 1.5%
CCCOc1ccc(CCc2n[nH]c(=S)n2Cc2ccccc2)cc1 | ? | 20.6µM* | i | ? | i | ?
Cc1ncc(NS(=O)(=O)c2ccc(N)cc2)nc1C | 0.2% | -16.7% | i | 19.2% | i | 15.6%
CCOC(=O)c1c(-c2ccccc2)oc2ccc(N(C(C)=O)S(=O)(=O)c3ccc(CC)cc3)cc12 | 16.4µM* | 5.8µM* | ? | . | ? | .
COc1ccc(OCc2nc3ccc(S(=O)(=O)Nc4ccccc4Cl)cc3[nH]2)cc1 | ? | ? | ? | ? | i | -13.4%
Cn1c(CN2CCN(S(C)(=O)=O)CC2)nc2cc([N+](=O)[O-])ccc21 | -23.7% | -24.3% | i | -0.2% | i | 1.6%
Cc1cccc(N2CCN(Cc3cn(C)nc3-c3ccccc3F)CC2)n1 | 1.84µM* | 2.59µM* | ? | 1.84µM* | 5.8µM* | ?
O=C(NCc1cccc(C(F)(F)F)c1)C1CC(c2ccccc2F)=NO1 (centres undefined) | ? | 29.1µM* | i | ? | i | ?
CSc1ccc(-c2cnc(N3CCC(C(N)=O)CC3)s2)cc1 | . | . | i | . | i | .
COc1ccc(NC(=O)N2CCN3CCCCC3C2)cc1OC (centres undefined) | 1.1% | -0.9% | . | . | . | .
O=C(CC(=O)c1ccccc1)CC(O)(C=Cc1ccccc1)c1ccccc1 (centres undefined) | 20.6µM* | 16.4µM* | i | ? | i | -20.7%
CC(C)C[C@@H](CN=[N+]=[N-])N1CCN(CCc2ccccc2)CCC1=O | ? | 12.6µM* | i | . | i | .
COc1ccc(C(=O)NCc2ccc(N3CCN(C(=O)OC(C)(C)C)CC3)cc2)cc1 | ? | -29.3% | 0.731µM* | -11.1% | ? | 3.1%
COc1cccc(CNC(=O)CSc2cc(=O)n(C)c3ccccc23)c1 | 29.3% | 3.6% | i | 26.4% | i | 19.2%
COc1ccc2c(c1)Cc1sc(NC(=O)c3ccccc3C)nc1-2 | -26.6% | ? | . | . | . | .
Cc1ccc(S(=O)(=O)CCC(=O)Nc2ccc(OC(F)(F)F)cc2)cc1 | 20.6µM* | ? | i | . | i | .
CCCNC(=O)C1(C)CCN1C(=O)c1ccc(C(C)(C)C)cc1 (centres undefined) | ? | 14.6µM* | i | -15.2% | i | -24.0%
COc1cc(C(=O)N(Cc2ccccc2)c2cccc(C)c2)ccc1OC(F)F | ? | ? | ? | -9.2% | i | 0.0%
SMILES | DT40 TDP1 CPT | DT40 TDP1 no CPT | KB-V1 cytotox | HT1080 IDH1KD tx | KB-3-1 tox | HT1080-NT tox
O=C(NNC(=O)c1ccccc1O)c1ccc(S(=O)(=O)Nc2ccccc2F)cc1 | ? | ? | i | ? | ? | 23.1µM*
COC(=O)c1cccc(Nc2c(-c3cc(Br)ccc3O)nc3nc[nH]n23)c1 | ? | ? | ? | . | i | .
CCOC(=O)C1=NNC2C(=O)N(Cc3ccccc3)C(=O)C12 (centres undefined) | 15.8% | -11.4% | i | 16.4% | i | 28.1%
C#CCOc1ccc2ccccc2c1/C=C(/C#N)c1ccc(C(=O)O)cc1 | -2.1% | -13.1% | i | ? | i | -16.3%
CCc1ccccc1NNC(=O)c1snnc1C | -2.7% | ? | i | ? | i | 11.6µM*
O=C(/C=C/[C@H]1O[C@@H](n2ccc(=O)[nH]c2=O)[C@H](O)[C@@H]1O)NCCN1CCCCC1 | 3.4% | 1.3% | i | 25.4% | i | 15.9%
COC(=O)c1sccc1S(=O)(=O)N(CC(=O)Nc1ccc(C)cc1)c1ccccc1 | ? | 20.6µM* | i | . | i | .
O=C1CCC(C(=O)N2CCN(c3cnccn3)CC2)CN1CCc1ccc(Cl)cc1 (centres undefined) | 1.7% | -5.5% | . | 11.8% | . | -10.7%
c1ccc(CC[C@@H]2CC[C@@H](CCc3ccccc3)N2)cc1 | 11.6µM* | 18.4µM* | i | -4.4% | i | -29.1%
Cc1cc(=O)n2[nH]c(N)c(N=Nc3ccccc3F)c2n1 | ? | 16.4µM* | ? | ? | 20.6µM* | ?
Cc1ccc2c(c1)N(CC(=O)NCC1CCCO1)C(=O)C(C)O2 (centres undefined) | -0.1% | 1.7% | i | 8.8% | i | 2.7%
OCc1cccc(-c2csc(C(O)c3ccccc3)n2)c1 (centres undefined) | ? | -13.0% | i | 0.0% | i | 1.6%
CCOc1ccc(S(=O)(=O)NCCC(=O)N(C)Cc2cccs2)cc1 | -23.7% | ? | i | 2.2% | i | 11.1%
Cc1cccc(OCCCCNCc2ccccc2)c1 | -14.3% | ? | i | -17.2% | i | -24.1%
Cc1ccsc1C(=O)N(Cc1cc2ccc(F)cc2nc1N1CCC(O)CC1)CC1CCCO1 (centres undefined) | 8.7%[9.04 µM] | -4.8% | . | . | . | .
COc1ccc(N=CC2=C(O)CC(c3ccccc3)CC2=O)c(OC)c1 (centres undefined) | 18.4µM* | 14.6µM* | ? | ? | ? | ?
